Screening results: PubChem, National Center for Advancing Translational Sciences (NCATS)
Only some compounds are listed: those with a hit (about 3.1% of all), similar ones and a draw of the others.
PLK1 PBD block: inhibitors of human PLK1 polo-box domain binding. Plk1 PBD binding of FITC phosphopeptide, fluorescence polarization. Potency, µM, for the others: max response, negative = inhibition, usual class: inhibitors. actives 2.8% (n = 360,000); note: series mostly up to about 57 µM; % is set by controls: 0 for no effect and ±100 for the full control effect; nearly all actives have a fitted effect of over 65% in size
Pin1 inh: inhibitors of human Pin1; Q13526; Pin1 FP peptide displacement, HiFluor488, 10 min; Potency, µM (titrated, usually from 115 µM), for inactives: at the highest dose activity, negative = inhibition, most hits filed as inhibitors; actives 0.009% (n = 390,000); active = well fitted inhibition curve with a large enough effect in the polarisation, with a control signal flat, not every such curve was filed as active; inconclusive = small, poorly fitted or top-dose-only effect, or effect the other way, or a change in a side signal; inactive = no such curve, though single readings can be large or run the other way; the % refers to the polarisation; note: % is set by controls: 0 for no effect and ±100 for the full control effect
Target sequence (Q13526 whole entry, looked up): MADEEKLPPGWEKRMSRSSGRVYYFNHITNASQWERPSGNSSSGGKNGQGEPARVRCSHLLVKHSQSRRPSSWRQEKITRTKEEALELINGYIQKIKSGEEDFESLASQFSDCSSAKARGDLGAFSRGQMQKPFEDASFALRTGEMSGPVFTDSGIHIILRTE
Tb PFK inh: blocks T. brucei phosphofructokinase; actives 0.17% (n = 330,000); O15648; T. brucei PFK, ADP-Glo luminescence; AID 485367; Potency, µM (top dose mostly 57.5 µM), for inactives: at the top dose activity, negative = inhibition, actives largely listed as inhibitors;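 note: 0% = uninhibited 1x PFK enzyme wells and -100% = no-enzyme wells; nearly all actives have a fitted effect of over 60% in size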
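In TEA buffer at pH 8.0 with 5 mM MgCl2, enzyme (1.25 nM) converted F6P (0.5 mM) and ATP (0.1 mM) for 45 min at room temperature. ADP product was read by luciferase luminescence.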
ASM inhibitor: blocks human secretory acid sphingomyelinase; P17405; placental ASM, HMU-PC fluorogenic substrate, 60 min; Potency, µM (series often up to 57.5 µM), for the others: at the top dose activity change, negative = inhibition, most hits filed as inhibitors; actives 0.006% (n = 340,000); AID 504937
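Human placenta-derived ASM preincubated with compound 10 min at room temperature, then reacted with 9 uM (final) fluorogenic HMU-PC substrate for 60 min at 37 C. Stop solution raises pH to 10; fluorescence read at Ex 386/Em 447 nm.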
VDR inhibitor: vitamin D3 receptor (human) inhibition. Potency, µM, inactives show max response, negative = inhibition, hits mostly inhibitors. AID 504847. actives 0.93% (n = 400,000). VDR-SRC2-3 peptide fluorescence polarization, 2 h. P11473; note: % is set by controls: 0 for no effect and ±100 for the full control effect
Target sequence (P11473 whole entry, looked up): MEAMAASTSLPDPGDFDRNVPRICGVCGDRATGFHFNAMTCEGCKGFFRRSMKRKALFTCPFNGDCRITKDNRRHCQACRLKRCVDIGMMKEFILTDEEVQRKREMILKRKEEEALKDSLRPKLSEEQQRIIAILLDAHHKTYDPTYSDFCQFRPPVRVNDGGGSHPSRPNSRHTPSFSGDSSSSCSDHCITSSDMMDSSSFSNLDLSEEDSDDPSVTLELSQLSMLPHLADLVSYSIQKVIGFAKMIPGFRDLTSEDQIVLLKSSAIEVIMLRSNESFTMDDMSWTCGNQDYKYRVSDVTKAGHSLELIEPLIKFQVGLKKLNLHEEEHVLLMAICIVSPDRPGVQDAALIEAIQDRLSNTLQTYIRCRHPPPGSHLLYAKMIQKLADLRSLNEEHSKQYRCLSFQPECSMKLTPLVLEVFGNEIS
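The screen uses fluorescence polarization to detect compounds that interfere with recruitment of the SRC2-3 coactivator peptide to VDR; plates are read after 2 h at room temperature.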
TDP1 block: inhibitors of human tyrosyl-DNA phosphodiesterase TDP1 | Q9NUW8 | recombinant TDP1, AlphaScreen DNA substrate cleavage | Potency, µM (highest dose often 130 µM), inactives show at the highest dose activity change, negative = inhibition, usual class: inhibitors | actives 0.28% (n = 350,000); note: % is set by controls: 0 for no effect and ±100 for the full control effect; nearly all actives have a fitted effect of over 40% in size
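Compounds were preincubated with Tdp1 (1 nM final) for 15 min at room temperature before substrate (15 nM final) started a 5 min reaction; beads (10 ug/ml final) were then added for 10 min before AlphaScreen detection.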
An asterisk follows results filed as active; ? = inconclusive; / = not tested or not shown; ! = repeats disagree; [ ] = remark or other dose. Unless noted, calls come from the whole dose curve; as a rule, active = well fitted curve in the direction sought with a large enough effect; inconclusive = small, poorly fitted or top-dose-only effect, or another doubt; inactive = no such curve, though single readings can be large; an effect the other way counts as inactive or inconclusive. Potency is the fitted concentration of half-maximal effect.

SMILES	PLK1 PBD block	Pin1 inh	Tb PFK inh	ASM inhibitor	VDR inhibitor	TDP1 block
COC(=O)Cn1cc(C(=O)c2ccccc2F)c2ccccc21	7.8%	-10.0%	-2.1%	2.2%	-15.4%	-2.2%
CCN(CCCNS(=O)(=O)c1ccc2c(c1)oc(=O)n2C)c1cccc(C)c1	23.8µM*	-1.9%	0.2%	-9.5%	?	4.1%
O=C(Cc1ccc(Br)cc1)N1CCN(Cc2ccccc2)CC1	-9.7%	-0.4%	5.4%	-0.3%	?	5.5%
CN1C(=O)C(=Cc2ccc(N3CCOCC3)c([N+](=O)[O-])c2)C(=O)N(C)C1=O	/	/	0.2%	/	/	0.0%
O=C(c1cc(F)ccc1F)C1CCCN(Cc2cccc(Cl)c2)C1 (centres undefined)	-0.5%	-2.1%	-4.0%	-1.3%	9.5%	/
CCCCC/C=C\C/C=C\C/C=C\C/C=C\CCCC(=O)O	/	/	-6.6%	/	7.94µM*!	8.5%
Oc1cc2c(cc1O)[C@H]1c3ccccc3CN[C@H]1CC2	/	/	/	/	-15.9%	7.3%
CC(C)(COCC1CO1)COCC1CO1 (centres undefined)	/	/	/	/	/	14.9%
CC(C)=CCCC1(C)C=Cc2c(O)c3c(c(CC=C(C)C)c2O1)OC12C(=CC4CC1C(C)(C)OC2(C/C=C(/C)C(=O)O)C4O)C3=O (centres undefined)	/	/	/	/	2.82µM*	12.4%[56.1 µM]
CCOC(=O)c1c(NC(NC(=O)CF)C(Cl)(Cl)Cl)sc2c1CCCC2 (centres undefined)	11.9µM*	-13.1%	0.4%	-9.9%	44.7µM*	10.5%
CCOc1nc(NC(C)C)nc(N2CC3CC(C2)c2cccc(=O)n2C3)n1 (centres undefined)	7.52µM*	-3.8%	-1.4%	5.3%	?	5.3%
CCOC(=O)N1CCN(/[N+]([O-])=N/Oc2ccc([N+](=O)[O-])cc2[N+](=O)[O-])C(C)C1 (centres undefined)	/	35.3%	/	/	-14.8%	3.8%
COc1ccc(N2C(=O)NC(=O)/C(=C\c3cn(CC(=O)N4CCOCC4)c4ccccc34)C2=O)c(OC)c1	10.6µM*	9.9%	14.6%	-1.7%	?	/
CC1=C(C(=O)O)N2C(=O)C(NC(=O)c3nn(C)cc3[N+](=O)[O-])C2SC1 (centres undefined)	33.6µM*	-12.1%	1.0%	0.1%	?	-10.8%
CC(C)CS(=O)(=O)C1=NN2C(=N)/C(=C\c3ccc(OC(=O)c4ccco4)cc3)C(=O)N=C2S1	21.2µM*	?	0.0%	?	?	/
COC(=O)Cn1cc(/C=C2\C(=O)NC(=O)N(c3ccc(OC)cc3)C2=O)c2ccccc21	?	?	-4.2%	-3.1%	-8.7%	/
c1cc2cc(c1)C[n+]1ccc(c3ccccc31)NCc1ccc(cc1)CNc1cc[n+](c3ccccc13)C2	/	/	/	/	-6.3%	-7.3%[56.1 µM]
CCn1nc(/C=C/c2ccccc2)nc2c(=O)n(C)c(=O)nc1-2	23.8µM*	-18.9%	3.8%	-2.4%	?	-2.8%
CC[n+]1c(-c2ccccc2)c2cc(N)ccc2c2ccc(N)cc21	-11.7%	?	/	-14.4%	6.31µM*	9.2%
CCOc1cc(C=C2C(=O)NC(=S)NC2=O)ccc1O	5.97µM*	-8.7%	/	-1.6%	?	/
COCCn1c(-c2ccccc2)cc(C(=O)O)c1C	23.8µM*	?	/	1.5%	-6.3%	/
O=C1C=CC(=O)c2c(O)cccc21	/	/	/	/	39.8µM*	-6.2%
Cl/C=C/CCl	/	/	/	/	/	7.6%
Cc1cc(/C=C2/C(=O)NC(=O)N(c3ccc(Br)cc3)C2=O)c(C)n1C	-6.4%	?	0.7%	-0.8%	23.4%	-1.2%
Cc1ccc(CCNC(=O)C2CCCN(Cc3nc(-c4cccc(Cl)c4)oc3C)C2)cc1 (centres undefined)	/	-15.5%	/	/	89.1µM*	3.5%
SMILES	PLK1 PBD block	Pin1 inh	Tb PFK inh	ASM inhibitor	VDR inhibitor	TDP1 block
O=C1C=Cc2ccccc2C1=O	/	/	?	/	/	-11.0%
OC[P+](CO)(CO)CO	/	/	/	/	/	-3.7%
CCOP(=O)(OCC)OCC	-13.7%	-8.0%	-1.3%	-0.4%	13.9%	-0.2%
O=C(O)c1cc[c]([Hg][Cl])cc1	0.238µM*	1.8%	4.26µM*	5.3%	10µM*	?
Nc1c(Br)cc2c3c(cccc13)-c1ccccc1-2	-20.6%	?	/	-22.3%	28.2µM*	/
CCN(C(=O)Oc1ccccc1)c1ccc(C(O)(C(=O)OC)C(F)(F)F)cc1 (centres undefined)	3.5%	-1.4%	-1.0%	6.0%	2.7%	0.0%
CN1C(=O)C(=Cc2ccccc2OCc2ccccc2Cl)C(=O)N(C)C1=O	2.99µM*	1.6%	10.3%	-1.2%	?	/
C[C@]12CC[C@@H](O)CC1CCC1C2CC[C@]2(C)C(=O)CC[C@@H]12 (some centres undefined)	/	/	/	/	/	10.7%[56.1 µM]
COCCNC(=O)Cn1cc(/C=C2\C(=O)NC(=O)N(c3ccccc3F)C2=O)c2ccccc21	2.99µM*	15.5%	21.1%	-1.4%	11.2%	/
C[n+]1cc(P(=S)(c2ccccc2)c2ccccc2)n2ccccc21	/	-3.0%	/	/	/	0.4%
Cc1cc(/C=C2\C(=O)NC(=O)N(c3ccc(Br)cc3)C2=O)c(C)n1-c1cc(C(=O)O)cc(C(=O)O)c1	11.9µM*	?	-20.5%	5.3%	?	/
COCCNC(=O)Cn1cc(/C=C2\C(=O)NC(=O)N(c3cccc(C)c3C)C2=O)c2ccccc21	3.77µM*	1.0%	?	-3.6%	?	/
CCC[CH2][Sn]([Cl])([Cl])[Cl]	/	/	/	/	/	4.2%
O=C(O)c1ccccc1-c1c2cc(Br)c(=O)cc-2oc2[c]([Hg])c(O)c(Br)cc12	/	/	/	/	2.24µM*	24.9%
CCN(c1ccc(C(O)(C(=O)OC)C(F)(F)F)cc1)S(=O)(=O)c1ccccc1 (centres undefined)	26.7µM*	-12.2%	3.7%	3.7%	3.0%	2.1%
COc1ccc(/C=C/C=C2C(=O)NC(=S)NC2=O)cc1	0.532µM*	31.5%	/	-0.7%	?	/
CCCCCn1c(SCCCC)nc2c1c(=O)[nH]c(=O)n2C	26.7µM*	-2.8%	-0.6%	-6.9%	?	0.0%
COc1ccc(C=C2C(=O)NC(=S)NC2=O)cc1OC	21.2µM*	-10.9%	/	-2.3%	39.8µM*	/
CCOC(=O)[C@@]1(C#N)[C@@H]2C=CC(C(N)=O)=CN2[C@@H](C(N)=O)[C@@H]1c1cccc(Cl)c1	26.7µM*	?	-5.3%	13.5%	-2.0%	9.8%
c1ccc(N=NNc2ccccc2)cc1	/	/	/	/	/	24.5%
S=C(c1ccc(Cl)cc1)N1CCOCC1	28.2µM*	-0.4%	-14.8%	-0.8%	?	2.1%
COCCCNC(=O)Cn1cc(/C=C2\C(=O)NC(=O)N(c3ccccc3F)C2=O)c2ccccc21	?	10.5%	?	-4.5%	?	/
